These results are taken from PubChem BioAssay (EPA / NIEHS).

In assay [1] the target is Agonist Androgen Response Element (ARE), AR (gene 367) (UniProt P10275). Briefly: OT_AR_ARELUC_AG_1440: Odyssey Thera (OT) 24-hour CHO-K1 Luciferase Assay for Agonist Androgen Response Element (ARE) (AID 2283379). A digest of the protocol:
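Seed CHO-K1 cells; dose compounds for 24 h; add D-luciferin plus ATP in PBS; read luminescence. Signal increase relative to vehicle defines agonist activity, with at least 3 replicate wells per sample.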

The target of assay [2] is Estrogen receptor beta (Homo sapiens) (UniProt Q92731). Briefly: OT_ER_ERbERb_1440: Odyssey Thera (OT) 24-hour HEK293T Protein-Complementation Assay for Estrogen Receptor-beta/-beta Homodimer (AID 2283380).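 Also: fluorescence gain from ER beta LBD homodimer complementation read by laser scanning cytometry; scored as signal increase over DMSO baseline for both agonists and antagonists.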 Summed up:
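HEK293T cells stably expressing human ER-beta LBD (aa 310-547) PCA homodimer pair, dosed 24 h; formaldehyde-fixed, Draq5-stained. Readout: increase in nuclear (agonist) or nuclear plus cytoplasmic (antagonist) fluorescence intensity versus DMSO, gain-of-signal fitting.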

The target of assay [3] is Estrogen receptor (Homo sapiens) (UniProt P03372). Briefly: OT_ERa_GFPERaERE_0480: Odyssey Thera (OT) 8-hour HeLa Transcription Induction Assay for Estrogen Receptor (AID 2283381; active = hit-call score of the fitted dose curve at least 0.9, where 1 is the maximum; inactive = score below 0.9). Summed up:
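HeLa cells expressing GFP reporter under estrogen response element, imaged 8 h after dosing. GFP induction quantified by high-content fluorescence microscopy image analysis; gain of signal fitted versus DMSO.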

For assay [4] the target is unchanged. Put plainly: OT_ERa_GFPERaERE_0120: Odyssey Thera (OT) 2-hour HeLa Transcription Induction Assay for Estrogen Receptor (AID 2283382). A digest of the protocol: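 HeLa cells were dosed for 2 h, then GFP reporter induction was quantified by fluorescence microscopy with high-content image analysis. Gain of signal fitted against DMSO baseline.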
Assay [5] has as its target Retinoic acid receptor RXR-alpha (Homo sapiens) (UniProt P19793). Briefly: OT_NURR1_NURR1RXRa_0480: Odyssey Thera (OT) 8-hour HEK293T Protein Complementation Assay for Nurr1/retinoid X receptor (RXR) (AID 2283385). A digest of the protocol: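 HEK293T cells expressing Nurr1 and RXRα fused to reporter fragments (protein-fragment complementation); fluorescence measured 8 h after dosing. Gain of signal fitted relative to DMSO.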

Assay [6] shares this target. Briefly: OT_NURR1_NURR1RXRa_1440: Odyssey Thera (OT) 24-hour HEK293T Protein Complementation Assay for Nurr1/retinoid X receptor (RXR) (AID 2283386). Summed up: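 HEK293T protein-fragment complementation of Nurr1 and RXRα fused to reporter fragments; compounds 24 h. Fluorescence gain from reconstituted reporter fitted versus DMSO.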
Assay [7] concerns the target Peroxisome proliferator-activated receptor gamma (Homo sapiens) (UniProt P37231). Briefly: OT_PPARg_PPARgSRC1_0480: Odyssey Thera (OT) 8-hour Protein-Complementation Assay for Peroxisome Proliferator-activated Receptor Gamma / SRC-1 Co-activator (AID 2283387).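 Also: nuclear to cytoplasmic split Venus YFP fluorescence ratio reporting PPARg SRC-1 interaction.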 Summed up:
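Protein-fragment complementation in HEK293T: Venus YFP halves (residues 1-158, 159-239, mutated to IFP1/IFP2) fused to PPARg/SRC-1. 8 h exposure; N/C ratio at 488 nm; DMSO negative control.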

For assay [8] the target is unchanged. Briefly: OT_PPARg_PPARgSRC1_1440: Odyssey Thera (OT) 24-hour Protein-Complementation Assay for Peroxisome Proliferator-activated Receptor Gamma/ SRC-1 Co-activator (AID 2283388).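 Also: nuclear to cytoplasmic ratio of reconstituted Venus YFP fluorescence in fixed imaged cells.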 A digest of the protocol: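 Protein-fragment complementation between PPARg and coactivator SRC-1 was measured by fluorescence imaging in transiently transfected HEK293T cells after 24 h treatment. Signal was quantified as N/C ratio in the 488 nm channel, with DMSO as negative control.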

Read-out in assay [9]: Tumor necrosis factor receptor superfamily member 6 (Homo sapiens) (UniProt P25445)
Put plainly: LTEA_HepaRG_FAS: Life Technologies and Expression Analysis (LTEA) Assay for Fas cell surface death receptor (FAS) using HepaRG (AID 2283447; active = hit-call score of the fitted dose curve at least 0.9, where 1 is the maximum; inactive = score below 0.9). To be noted: mRNA level, 48 h; actives raise or lower the signal. A digest of the protocol: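 Differentiated human HepaRG cells, pre-cultured 48 h, were exposed in duplicate for 48 h to 8-point half-log concentrations (top 100 uM, 0.5% DMSO) in serum-free induction medium; FAS mRNA measured by qRT-PCR, normalized to ACTB/GAPDH/POLR2A, bidirectional fit versus DMSO.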

Read-out in assay [10]: Fatty acid synthase (Homo sapiens) (UniProt P49327)
Briefly: LTEA_HepaRG_FASN: Life Technologies and Expression Analysis (LTEA) Assay for Fatty Acid Synthase (FASN) using HepaRG (AID 2283448; active = hit-call score of the fitted dose curve at least 0.9, where 1 is the maximum; inactive = score below 0.9). The settings on record: mRNA level, 48 h; actives raise or lower the signal. Summed up:
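Differentiated HepaRG cells in serum-free induction medium exposed 48 h in duplicate to eight half-log concentrations, top 100 uM, 0.5% DMSO. FASN mRNA by qRT-PCR normalised to ACTB, GAPDH, POLR2A; bidirectional fit versus DMSO.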

Assay [11] in a line: CEETOX_H295R_11DCORT: CeeTox H295R High-throughput Steroidogenesis Assay for 11-Deoxycortisol (11DCORT) (AID 2283432; active = hit-call score of the fitted dose curve at least 0.9, where 1 is the maximum; inactive = score below 0.9;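 as to AC50: 11-deoxycortisol secreted into the medium measured by LC-MS/MS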). The settings on record: actives raise or lower the signal. A digest of the protocol: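 Adrenal carcinoma line H295R, run per OECD 456 with minor changes, was forskolin-stimulated (10 uM, 48 h) before a 48 h chemical exposure at 0.1% DMSO. Secreted 11-deoxycortisol was quantified by HPLC-MS/MS.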

A short description of assay [12]: CEETOX_H295R_OHPREG: CeeTox H295R High-throughput Steroidogenesis Assay for OH-Pregnenolone (OHPREG) (AID 2283434; active = hit-call score of the fitted dose curve at least 0.9, where 1 is the maximum; inactive = score below 0.9). The settings on record: actives raise or lower the signal. A digest of the protocol: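 Human adrenal H295R cells were prestimulated 48 h with 10 uM forskolin, then exposed 48 h to chemical in 0.1% DMSO. Medium 17alpha-hydroxypregnenolone was quantified by HPLC-MS/MS after MTBE extraction; bidirectional fitting versus DMSO baseline.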

The nature of assay [13]: CEETOX_H295R_OHPROG: CeeTox H295R High-throughput Steroidogenesis Assay for OH-Progesterone (OHPROG) (AID 2283435; active = hit-call score of the fitted dose curve at least 0.9, where 1 is the maximum; inactive = score below 0.9). To be noted: actives raise or lower the signal. Summed up: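 H295R adrenal cells prestimulated 48 h with 10 uM forskolin, then exposed 48 h to chemical (0.1% DMSO final). 17alpha-hydroxyprogesterone in medium quantified by HPLC-MS/MS; bidirectional fit versus DMSO, with MTT viability measured in the same wells.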

Assay [14] can be described thus: CEETOX_H295R_ANDR: CeeTox H295R High-throughput Steroidogenesis Assay for Androstenedione (ANDR) (AID 2283436; active = hit-call score of the fitted dose curve at least 0.9, where 1 is the maximum; inactive = score below 0.9). To be noted: actives raise or lower the signal. Summed up:
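H295R human adrenal cells (passages ≤10) were exposed to test chemicals for 48 h; androstenedione in medium was MTBE-extracted and quantified by HPLC-MS/MS against a 7-point standard curve. Bidirectional fitting used DMSO as baseline.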

Assay [15] can be described thus: CEETOX_H295R_CORTISOL: CeeTox H295R High-throughput Steroidogenesis Assay for Cortisol (AID 2283438; active = hit-call score of the fitted dose curve at least 0.9, where 1 is the maximum; inactive = score below 0.9;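 also: cortisol secreted into medium quantified by LC-MS/MS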). The settings on record: actives raise or lower the signal. Summed up:
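Forskolin-primed H295R cells (10 uM, 48 h) treated 48 h with test chemical in 0.1% DMSO. Cortisol in medium quantified by MTBE extraction and HPLC-MS/MS; bidirectional fit vs DMSO, MTT viability in same wells.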

A short description of assay [16]: CEETOX_H295R_DOC: CeeTox H295R High-throughput Steroidogenesis Assay for DOC (AID 2283439; active = hit-call score of the fitted dose curve at least 0.9, where 1 is the maximum; inactive = score below 0.9). To be noted: actives raise or lower the signal. Summed up: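 H295R cells prestimulated 48 h with 10 uM forskolin, then exposed 48 h to test chemical (0.1% DMSO final). Medium 11-deoxycorticosterone measured by HPLC-MS/MS after MTBE extraction; bidirectional fit vs DMSO, viability checked by MTT in same wells.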

Assay [17] can be described thus: CEETOX_H295R_ESTRADIOL: CeeTox H295R High-throughput Steroidogenesis Assay for Estradiol (AID 2283440; active = hit-call score of the fitted dose curve at least 0.9, where 1 is the maximum; inactive = score below 0.9;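 also: estradiol secreted into medium quantified by LC-MS/MS after dansyl derivatisation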). The settings on record: actives raise or lower the signal. Summed up: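 Estradiol secreted into the medium was measured by tandem mass spectrometry after liquid-liquid extraction and dansylation. Human H295R cells had been forskolin-primed (10 uM, 48 h) before a 48 h chemical exposure with 0.1% DMSO.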

Assay [18] is described as follows: CEETOX_H295R_ESTRONE: CeeTox H295R High-throughput Steroidogenesis Assay for Estrone (AID 2283441; active = hit-call score of the fitted dose curve at least 0.9, where 1 is the maximum; inactive = score below 0.9;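 also: estrone secreted into medium measured by LC-MS/MS after dansyl derivatization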). To be noted: actives raise or lower the signal. A digest of the protocol:
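H295R cells prestimulated 48 h with 10 uM forskolin, then exposed 48 h to chemicals in 0.1% DMSO final; estrone in medium extracted with MTBE, dansyl-derivatized, quantified by HPLC-MS/MS; bidirectional fitting versus DMSO, viability by MTT.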

A short description of assay [19]: CEETOX_H295R_PROG: CeeTox H295R High-throughput Steroidogenesis Assay for Progesterone (PROG) (AID 2283442; active = hit-call score of the fitted dose curve at least 0.9, where 1 is the maximum; inactive = score below 0.9;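 also: human H295R adrenal cells primed with 10 µM forskolin before dosing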). To be noted: actives raise or lower the signal. Summed up:
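Steps: seed H295R cells and let them adhere overnight; prime 48 h with 10 uM forskolin; dose with compound in DMSO at 0.1% final for 48 h; extract medium steroids with MTBE; measure progesterone by LC-MS/MS. MTT viability was run in the same wells.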

For assay [20], the target named is Bile acid receptor (Homo sapiens) (UniProt Q96RI1). Put plainly: OT_FXR_FXRSRC1_1440: Odyssey Thera (OT) 24-hour HEK293T Protein-Complementation Assay for Farnesoid X receptor/SRC-1 Co-activator (AID 2283384). Summed up: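 HEK293T cells, 24 h after chemical dosing. FXR–SRC-1 coactivator interaction read as fluorescence from protein-fragment complementation of a split reporter. Gain of signal fitted against DMSO baseline.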

Records with an inconclusive call do not appear. The source made the active and inactive calls. The calls were made as follows, unless noted: active = hit-call score of the fitted dose curve at least 0.9, where 1 is the maximum; inconclusive = response in the unintended direction; inactive = score below 0.9.

Estrogen receptor beta (Homo sapiens), sequence (Q92731 whole entry, looked up, the tested form may be a part): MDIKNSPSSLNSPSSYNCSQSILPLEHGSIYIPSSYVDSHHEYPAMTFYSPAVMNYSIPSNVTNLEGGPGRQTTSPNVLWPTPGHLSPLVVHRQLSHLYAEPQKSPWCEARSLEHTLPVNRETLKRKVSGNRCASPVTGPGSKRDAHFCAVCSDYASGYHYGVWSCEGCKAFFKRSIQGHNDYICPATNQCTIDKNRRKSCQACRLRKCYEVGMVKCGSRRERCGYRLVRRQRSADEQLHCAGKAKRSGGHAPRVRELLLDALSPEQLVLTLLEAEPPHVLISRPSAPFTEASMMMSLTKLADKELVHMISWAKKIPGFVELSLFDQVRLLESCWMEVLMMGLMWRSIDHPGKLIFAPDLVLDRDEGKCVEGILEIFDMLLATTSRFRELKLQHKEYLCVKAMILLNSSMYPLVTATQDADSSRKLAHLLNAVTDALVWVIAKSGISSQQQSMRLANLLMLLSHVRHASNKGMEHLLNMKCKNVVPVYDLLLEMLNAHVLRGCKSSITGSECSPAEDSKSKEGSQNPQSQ
Bile acid receptor (Homo sapiens), sequence (Q96RI1 whole entry, looked up, the tested form may be a part): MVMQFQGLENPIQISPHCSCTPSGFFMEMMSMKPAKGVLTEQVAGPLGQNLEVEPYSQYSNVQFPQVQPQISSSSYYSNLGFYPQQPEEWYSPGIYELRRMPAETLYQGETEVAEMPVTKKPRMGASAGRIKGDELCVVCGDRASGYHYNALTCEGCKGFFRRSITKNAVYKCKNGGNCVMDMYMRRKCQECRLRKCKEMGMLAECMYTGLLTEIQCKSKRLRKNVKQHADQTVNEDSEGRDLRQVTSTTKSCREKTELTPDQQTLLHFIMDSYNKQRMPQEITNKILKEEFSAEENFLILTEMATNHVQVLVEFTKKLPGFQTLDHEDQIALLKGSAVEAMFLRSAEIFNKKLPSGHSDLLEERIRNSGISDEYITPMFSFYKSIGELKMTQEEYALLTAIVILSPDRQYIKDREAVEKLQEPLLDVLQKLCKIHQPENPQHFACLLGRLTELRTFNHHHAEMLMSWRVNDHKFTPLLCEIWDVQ
Peroxisome proliferator-activated receptor gamma (Homo sapiens), sequence (P37231 whole entry, looked up, the tested form may be a part): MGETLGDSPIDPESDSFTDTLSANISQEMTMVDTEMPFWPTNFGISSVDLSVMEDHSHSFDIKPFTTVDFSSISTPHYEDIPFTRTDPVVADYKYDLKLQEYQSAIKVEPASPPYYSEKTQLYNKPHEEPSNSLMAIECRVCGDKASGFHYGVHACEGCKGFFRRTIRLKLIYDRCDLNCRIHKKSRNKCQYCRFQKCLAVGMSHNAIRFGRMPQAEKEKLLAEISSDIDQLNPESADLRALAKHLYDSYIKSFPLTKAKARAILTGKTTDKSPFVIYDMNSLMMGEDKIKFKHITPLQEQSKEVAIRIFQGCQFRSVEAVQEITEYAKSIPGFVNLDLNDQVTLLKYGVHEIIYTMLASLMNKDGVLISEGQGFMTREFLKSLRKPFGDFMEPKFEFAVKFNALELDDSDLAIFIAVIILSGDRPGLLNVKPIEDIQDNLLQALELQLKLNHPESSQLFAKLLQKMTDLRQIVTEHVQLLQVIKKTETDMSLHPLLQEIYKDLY
Fatty acid synthase (Homo sapiens), sequence (P49327 whole entry, looked up): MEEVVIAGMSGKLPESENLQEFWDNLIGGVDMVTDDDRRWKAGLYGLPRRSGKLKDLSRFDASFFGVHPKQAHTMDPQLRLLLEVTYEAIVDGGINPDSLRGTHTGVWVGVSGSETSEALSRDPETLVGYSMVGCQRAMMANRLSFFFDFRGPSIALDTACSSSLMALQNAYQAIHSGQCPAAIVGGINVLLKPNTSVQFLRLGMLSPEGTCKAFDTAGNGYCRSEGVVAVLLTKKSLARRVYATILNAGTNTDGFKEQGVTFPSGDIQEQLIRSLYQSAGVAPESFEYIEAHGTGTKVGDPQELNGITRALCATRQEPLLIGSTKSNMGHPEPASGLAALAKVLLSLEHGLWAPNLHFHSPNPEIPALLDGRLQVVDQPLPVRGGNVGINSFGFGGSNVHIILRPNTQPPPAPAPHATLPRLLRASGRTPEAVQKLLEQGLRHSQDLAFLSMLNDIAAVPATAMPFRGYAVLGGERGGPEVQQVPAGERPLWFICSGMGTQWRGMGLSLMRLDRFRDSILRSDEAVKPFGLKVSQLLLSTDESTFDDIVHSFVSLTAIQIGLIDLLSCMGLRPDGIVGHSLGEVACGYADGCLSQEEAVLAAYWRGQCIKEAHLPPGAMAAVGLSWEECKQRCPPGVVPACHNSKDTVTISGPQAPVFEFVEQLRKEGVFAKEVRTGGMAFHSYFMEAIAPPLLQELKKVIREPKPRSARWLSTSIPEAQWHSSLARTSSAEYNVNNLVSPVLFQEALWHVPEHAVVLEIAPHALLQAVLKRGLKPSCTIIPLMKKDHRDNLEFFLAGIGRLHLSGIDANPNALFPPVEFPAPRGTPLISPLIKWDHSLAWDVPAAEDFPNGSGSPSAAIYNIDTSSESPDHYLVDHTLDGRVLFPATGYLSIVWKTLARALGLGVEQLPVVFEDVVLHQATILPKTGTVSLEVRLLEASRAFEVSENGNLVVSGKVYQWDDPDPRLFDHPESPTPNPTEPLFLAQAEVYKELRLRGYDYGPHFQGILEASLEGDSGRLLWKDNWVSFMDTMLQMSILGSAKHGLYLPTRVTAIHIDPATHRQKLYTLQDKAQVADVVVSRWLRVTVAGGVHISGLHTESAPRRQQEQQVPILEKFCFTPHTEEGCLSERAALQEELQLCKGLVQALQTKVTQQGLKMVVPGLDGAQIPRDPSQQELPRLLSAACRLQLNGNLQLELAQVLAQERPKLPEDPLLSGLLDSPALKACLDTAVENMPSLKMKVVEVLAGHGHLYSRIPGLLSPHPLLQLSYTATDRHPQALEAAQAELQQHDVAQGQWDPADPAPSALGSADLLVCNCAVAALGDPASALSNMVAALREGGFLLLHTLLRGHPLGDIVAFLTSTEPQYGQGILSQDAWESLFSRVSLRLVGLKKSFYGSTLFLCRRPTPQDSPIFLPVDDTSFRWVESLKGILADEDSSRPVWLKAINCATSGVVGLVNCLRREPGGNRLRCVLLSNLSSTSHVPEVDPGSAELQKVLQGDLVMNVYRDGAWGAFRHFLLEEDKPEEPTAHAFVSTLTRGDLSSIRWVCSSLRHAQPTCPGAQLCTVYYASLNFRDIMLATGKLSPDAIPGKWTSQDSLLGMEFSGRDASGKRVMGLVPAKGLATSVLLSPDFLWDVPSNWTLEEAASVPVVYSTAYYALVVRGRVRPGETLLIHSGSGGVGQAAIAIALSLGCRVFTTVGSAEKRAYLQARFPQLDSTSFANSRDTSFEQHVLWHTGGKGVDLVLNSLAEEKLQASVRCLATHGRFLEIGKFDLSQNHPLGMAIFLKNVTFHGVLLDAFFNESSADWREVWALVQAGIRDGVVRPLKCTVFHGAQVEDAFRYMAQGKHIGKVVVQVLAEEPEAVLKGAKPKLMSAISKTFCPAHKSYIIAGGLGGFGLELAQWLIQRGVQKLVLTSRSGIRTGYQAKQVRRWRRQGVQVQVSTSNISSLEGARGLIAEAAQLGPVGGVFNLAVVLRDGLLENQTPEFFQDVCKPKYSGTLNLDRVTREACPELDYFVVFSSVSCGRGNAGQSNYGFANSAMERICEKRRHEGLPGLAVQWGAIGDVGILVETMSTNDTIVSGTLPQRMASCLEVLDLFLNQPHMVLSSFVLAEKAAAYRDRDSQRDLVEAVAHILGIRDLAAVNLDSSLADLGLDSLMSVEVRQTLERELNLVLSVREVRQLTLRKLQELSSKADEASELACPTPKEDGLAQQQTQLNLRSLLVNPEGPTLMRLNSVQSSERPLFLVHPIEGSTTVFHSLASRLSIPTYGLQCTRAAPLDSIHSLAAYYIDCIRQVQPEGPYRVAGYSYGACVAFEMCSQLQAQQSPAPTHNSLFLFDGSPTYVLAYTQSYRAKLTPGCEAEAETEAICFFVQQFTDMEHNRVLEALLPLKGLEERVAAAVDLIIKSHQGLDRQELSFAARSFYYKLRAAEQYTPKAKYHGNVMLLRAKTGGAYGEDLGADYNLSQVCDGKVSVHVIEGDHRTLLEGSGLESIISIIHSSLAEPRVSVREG
Estrogen receptor (Homo sapiens), sequence (P03372 whole entry, looked up): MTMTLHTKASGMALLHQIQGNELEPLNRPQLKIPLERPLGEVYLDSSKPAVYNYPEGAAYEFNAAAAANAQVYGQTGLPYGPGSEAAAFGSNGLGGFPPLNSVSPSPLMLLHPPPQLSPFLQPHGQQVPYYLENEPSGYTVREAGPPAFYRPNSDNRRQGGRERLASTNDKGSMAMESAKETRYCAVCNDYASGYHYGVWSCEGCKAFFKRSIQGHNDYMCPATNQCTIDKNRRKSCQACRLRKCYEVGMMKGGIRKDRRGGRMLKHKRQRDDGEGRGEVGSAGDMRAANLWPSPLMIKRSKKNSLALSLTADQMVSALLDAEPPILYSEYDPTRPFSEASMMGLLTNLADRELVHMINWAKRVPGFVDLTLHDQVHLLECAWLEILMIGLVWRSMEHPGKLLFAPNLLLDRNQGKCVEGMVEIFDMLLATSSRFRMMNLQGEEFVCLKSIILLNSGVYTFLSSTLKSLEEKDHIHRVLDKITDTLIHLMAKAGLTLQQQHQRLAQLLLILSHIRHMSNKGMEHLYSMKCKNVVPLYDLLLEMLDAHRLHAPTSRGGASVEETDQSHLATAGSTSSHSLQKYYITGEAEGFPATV
Retinoic acid receptor RXR-alpha (Homo sapiens), sequence (P19793 whole entry, looked up, the tested form may be a part): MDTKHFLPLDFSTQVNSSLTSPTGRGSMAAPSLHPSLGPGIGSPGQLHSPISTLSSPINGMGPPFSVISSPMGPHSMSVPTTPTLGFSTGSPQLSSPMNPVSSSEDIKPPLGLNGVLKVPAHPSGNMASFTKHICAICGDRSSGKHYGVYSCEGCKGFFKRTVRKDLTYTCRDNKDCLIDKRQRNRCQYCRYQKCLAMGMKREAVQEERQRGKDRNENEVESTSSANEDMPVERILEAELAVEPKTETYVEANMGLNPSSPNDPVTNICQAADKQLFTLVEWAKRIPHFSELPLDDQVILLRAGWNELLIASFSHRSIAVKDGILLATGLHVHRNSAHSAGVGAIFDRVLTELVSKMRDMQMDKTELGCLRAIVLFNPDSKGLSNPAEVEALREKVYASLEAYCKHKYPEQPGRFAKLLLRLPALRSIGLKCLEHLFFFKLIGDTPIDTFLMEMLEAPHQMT

For `CC(=O)Oc1ccccc1C(=O)O`, the compound was classed as inactive in assay [1], in [2], in assay [3], in assay [4], in assay [5] and in [6]. Besides, the compound was classed as inactive in [7], in assay [8], in [9] and in assay [10].

Broadly, the AC50 is the midpoint of the concentration-response curve, whichever way the signal moves. `Cc1cccc(Nc2cc(Cl)nc(SCC(=O)O)n2)c1C`: the result in assay [1], in [2], in [3], in assay [4], in assay [5] and in assay [6] was inactive. In addition, the compound was called inactive in [7], in [8], in [14], in assay [15], in [16] and in [17]. For the same compound, the compound was classed as inactive in [18], in [9] and in assay [10]. The AC50 is 7.04 µM (active) in assay [11], 13.1 µM (active) in [12], 8.61 µM (active) in assay [13] and 12.3 µM (active) in [19].

Take `O=c1[nH]cc(F)c(=O)[nH]1`: the compound was classed as inactive in [2], in assay [3], in assay [4], in assay [5], in assay [6] and in assay [7]. Besides, the compound was called inactive in assay [8] and in assay [10]. Also, the half-maximal activity concentration (AC50) in assay [20] was 5.73 µM (active); in assay [9], 31.3 µM (active).

As to `COc1cc(C=O)ccc1O`, the AC50 in [1] is 50 µM (active). The compound was called inactive in [2], in [3], in [4], in assay [5], in assay [6] and in assay [7]. In addition, the compound was called inactive in [8], in assay [9] and in [10].

As to `Cc1nc(-c2ccc3c(c2)CCN(CCC2CCC(NC(=O)/C=C/c4ccc(F)cc4)CC2)CC3)no1` (stereo not given), the call in [1], in [2], in [3], in assay [4], in assay [20] and in assay [5] was inactive. The result in assay [6], in assay [7], in [8], in assay [15], in assay [17] and in assay [18] was inactive. Moreover, the call in [9] and in [10] was inactive. The AC50 in assay [11] was 0.199 µM (active); in [12], 0.0518 µM (active); in [13], 0.224 µM (active); in assay [14], 0.365 µM (active); in [16], 0.0532 µM (active); in assay [19] it was 0.0391 µM (active).

With `CCc1c(C(=O)NN2CCCCC2)nn(-c2ccc(Cl)cc2Cl)c1-c1ccc(Br)cc1`, the compound was classed as inactive in [2], in assay [3], in assay [4], in assay [5], in [6] and in [7]. Moreover, the compound was classed as inactive in assay [8]. In addition, the AC50 was 1.28 µM (active) in [20], 50 µM (active) in [9] and 82.7 µM (active) in assay [10].

`Cc1cc(NC(=O)C(=O)O)cc(C)c1Oc1ccc(O)c2c1CCC2`: the call in assay [1], in assay [3], in assay [4], in assay [20], in assay [5] and in assay [6] was inactive. Besides, the outcome in assay [11], in assay [12], in assay [15], in assay [9] and in [10] was inactive. In addition, the values for the AC50 in assay [13], in assay [16] and in [19] were 35 µM (active), 37.6 µM (active) and 43.2 µM (active), respectively.

`Cc1cccc(C)c1O`: the compound was called inactive in assay [1], in [2], in assay [3], in assay [4], in [7] and in assay [8]. Besides, the result in assay [9] and in assay [10] was inactive.

Consider `CCCCCCCCCCC`, for which the result in [2], in assay [3], in assay [4], in [5], in [6] and in [7] was inactive. Besides, the call in assay [8], in assay [9] and in assay [10] was inactive.
